# Hits are enriched below; roughly 1% of the tested compounds scored in any of these assays.
# gsp antagonist = qHTS for Antagonists of gsp, the Etiologic Mutation Responsible for Fibrous Dysplasia/McCune-Albright Syndrome: qHTS | 340,000 tested, 0.4% active | gsp-mutant cells, cAMP HTRF, 30 min | Potency, µM (series often up to 76.9 µM), without a hit: at the highest dose activity change, negative = inhibition, usual class: inhibitors; calls by dose curve; cell line not stated here;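 note: intracellular cAMP measured with PDE inhibitor Ro 20-1724 present during compound exposure; potency is the fitted concentration of half-maximal effect; % is set by controls: 0 for no effect and ±100 for the full control effect; nearly all actives have a fitted effect of over 65% in size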
#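 HTRF cAMP measurement after 30 min RT detection following 30 min, 37C compound treatment alongside […] (added as 300 uM solution) in G418-selected cells seeded at 2000/well and grown 16–24 h.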
# RXFP1 ag = qHTS Assay for Agonists of the Relaxin Receptor RXFP1; Relaxin receptor 1 (Homo sapiens), Q9HBX9; HEK293T-RXFP1 cAMP TR-FRET, 30 min; response scale: percent of porcine relaxin response, buffer zero; Potency, µM (highest dose often 57.5 µM), inactives show at the top dose activation, most hits filed as activators; 370,000 tested, 0.3% active; note: potency is the fitted concentration of half-maximal effect; % is set by controls: 0 for no effect and ±100 for the full control effect; nearly all actives have a fitted effect of over 60% in size
# Target sequence (Q9HBX9 whole entry, looked up): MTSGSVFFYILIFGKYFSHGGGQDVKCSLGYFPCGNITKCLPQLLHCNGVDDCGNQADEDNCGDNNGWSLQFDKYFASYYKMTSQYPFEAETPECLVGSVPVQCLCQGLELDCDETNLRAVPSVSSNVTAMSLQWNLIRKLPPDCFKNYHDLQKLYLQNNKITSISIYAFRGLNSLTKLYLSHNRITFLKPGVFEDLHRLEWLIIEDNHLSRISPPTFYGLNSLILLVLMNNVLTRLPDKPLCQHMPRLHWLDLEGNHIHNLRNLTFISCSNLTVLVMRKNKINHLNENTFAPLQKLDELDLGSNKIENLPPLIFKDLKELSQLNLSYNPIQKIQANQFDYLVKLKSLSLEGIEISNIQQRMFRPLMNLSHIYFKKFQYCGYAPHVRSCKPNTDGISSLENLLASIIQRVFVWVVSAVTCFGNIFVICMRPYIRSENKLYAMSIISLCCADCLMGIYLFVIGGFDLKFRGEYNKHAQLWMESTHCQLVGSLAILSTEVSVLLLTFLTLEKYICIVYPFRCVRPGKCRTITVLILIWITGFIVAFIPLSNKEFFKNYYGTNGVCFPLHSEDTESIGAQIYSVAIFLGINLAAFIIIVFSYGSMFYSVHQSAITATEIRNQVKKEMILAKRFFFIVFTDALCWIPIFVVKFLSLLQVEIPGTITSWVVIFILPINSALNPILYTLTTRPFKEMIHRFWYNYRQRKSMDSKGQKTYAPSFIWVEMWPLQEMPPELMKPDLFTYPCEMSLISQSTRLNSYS
#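 Agonist response is measured as cAMP accumulation in an RXFP1-transfected HEK293T line under PDE4 inhibition. Values are scaled between buffer-only and 29 nM porcine relaxin, and EC50s come from standard Hill equation fits.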
# PTHR1 agonist = qHTS for PTHR1 Agonists: Primary Screen; 410,000 tested, 0.075% active; AID 743266, 2014; Potency, µM (series often up to 115 µM), inactives show at the top dose activation, most hits filed as activators; Parathyroid hormone/parathyroid hormone-related peptide receptor (Homo sapiens), Q03431; HEK293 GP2 PTHR1 cells, GloSensor cAMP luminescence, 1 h; note: potency is the fitted concentration of half-maximal effect; nearly all actives have a fitted effect of over 55% in size
#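 HEK-293-derived GP2 cells expressing PTHR1 and a GloSensor cAMP reporter, 3,000/well, plated overnight, given luciferin plus IBMX (each 0.5 mM as added) for 1 h at 37 °C, then compound for 1 h at 37 °C. Luminescence was read after 15 min at room temperature.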
# gsp ag = qHTS for Agonist of gsp, the Etiologic Mutation Responsible for Fibrous Dysplasia/McCune-Albright Syndrome: qHTS. gsp mutant cells, cAMP HTRF, 30 min. Potency, µM (top dose mostly 76.9 µM), for the others: at the highest dose activation (cAMP increase), usual class: activators. 340,000 tested, 0.13% active. AID 624287, 2012; active = well fitted activation curve with a large enough effect; inconclusive = small, poorly fitted or top-dose-only effect, or another doubt; inactive = no such curve, though single readings can be large or run the other way; cell line not stated here;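 note: phosphodiesterase inhibitor Ro 20-1724 added with compounds to block cAMP breakdown; potency is the fitted concentration of half-maximal effect; nearly all actives have a fitted effect of over 60% in size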
#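 Cells in DMEM/10% FBS with G418 were pretreated with compounds in DMSO plus […] (300 uM stock) for 30 min at 37C. cAMP was measured by HTRF (cAMP-d2 plus anti-cAMP antibody-K) after 30 min at room temperature.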
# RXFP1 antag = qHTS Assay for Antagonists of the Relaxin Receptor RXFP1 | Relaxin receptor 1 (Homo sapiens), Q9HBX9 | HEK293-RXFP1, relaxin-stimulated cAMP HTRF, 30 min; stronger effect = lower value | activity change, negative = inhibition, % at 57.5 µM | 350,000 tested, 0.59% active | AID 1259400, 2018;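 active = activity change of -60% or lower, but not beyond a set lower limit; inconclusive = change between -60% and -40%, or beyond the set limit; inactive = change above -40%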; note: % is set by controls: 0 for no effect and ±100 for the full control effect
# Numbers without * were called inactive; i = inactive; ? = inconclusive; . = no result given; [ ] = dose if it differs, or a comment. Unless noted, calls come from the whole dose curve; as a rule, active = well fitted curve in the direction sought with a large enough effect; inconclusive = small, poorly fitted or top-dose-only effect, or another doubt; inactive = no such curve, though single readings can be large; an effect the other way counts as inactive or inconclusive.
SMILES,gsp antagonist,RXFP1 ag,PTHR1 agonist,gsp ag,RXFP1 antag
C=CCn1c(SCc2ccc(C(=O)O)cc2)nc2sc(C)c(C)c2c1=O,-11.7%,13.7%,0.6%,21.7%,-8.7
COC(=O)c1ccc(CCc2cc(O)ccc2O)cc1,5.7%,.,-32.8%,20.4%,-71.9*
Cc1ccc(-c2c(CN3CCN(c4cc(Cl)ccc4C)CC3)csc2C)cc1,.,0.7%,i,.,5.2
CCN(CC)c1ccc(C(=O)O)cc1,2.0%,-0.6%,i,-36.9%,7.2
CCCc1cc(C(=O)N2CCCC(Cc3cccc(Cl)c3)(C(=O)OCC)C2)n(C)n1 (centres undefined),-12.1%,-7.0%,-27.1%,-16.8%,-63.7*
Cc1nnc(N/N=C/c2cc([N+](=O)[O-])c(N3CCC(C)CC3)cc2N2CCC(C)CC2)n1N,-2.8%,0.3%,28.2µM*,-39.1%,44.1
O=C(CSc1nc2ccsc2c(=O)n1Cc1ccccc1Cl)NCc1ccc(F)cc1,.,8.5%,-74.3%,.,.
CN(CC(=O)NC1CCN(Cc2ccccc2)CC1)S(=O)(=O)c1ccc2c(c1)c(=O)n(C)c(=O)n2C,2.9%,2.5%,i,?,2.1
Cc1ccc(NC(=O)c2ccc(F)c(S(=O)(=O)N3CCOCC3)c2)cc1F,35.5µM*,0.1%,-94.9%,-46.0%,-13.0
COc1cc(C(=O)N2CCN(c3ccc(Nc4ccccc4)nn3)CC2)cc(OC)c1OC,.,1.5%,i,.,-5.1
O=C(Cn1c(=O)oc2cc(S(=O)(=O)N3CCCCCC3)ccc21)Nc1cccc(C(F)(F)F)c1,.,0.5%,-28.4%,.,1.6
CCOc1ccc(C(=O)Nc2ccc(C(F)(F)F)n(C)c2=O)cc1,3.2%,3.9%,i,28.2µM*,5.5
Cc1cccc(C)c1OCC(=O)NCC1(N2CCOCC2)CCCCC1,.,-0.3%,-7.7%,.,-35.5
CC1=C(C(=O)Nc2ccc(C)c(C)c2)C2(CCCCCC2)OC1=O,.,0.3%,-26.3%,.,-21.8
CCOC(=O)CN1CCCC1=O,.,.,.,.,2.8
CC(NCC(O)COc1ccc2ccccc2c1)c1ccccc1 (centres undefined),17.3%,-0.2%,-8.3%,?,-87.4*
Cc1cc(C)n2c(SCC(=O)NC3CCCCC3)nnc2n1,4.3%,?,i,14.1µM*,1.4
Fc1ccccc1/C=N/n1c(C2CCCCC2)n[nH]c1=S,-27.3%,-0.3%,i,-22.7%,-12.2
CCOCCCn1c(SCC(=O)Nc2ccccc2CC)nc2ccccc2c1=O,.,-0.2%,i,.,3.2
CCC(=O)N(c1ccc(C(=O)O)cc1)c1nc(-c2ccc(OC)cc2)c(C)s1,25.1µM*,-0.3%,-50.1%,?,-2.2
Cc1ccc(-c2csc(NC(=O)c3cc([N+](=O)[O-])ccc3N3CCOCC3)n2)cc1,3.9%,3.9%,-24.6%,-31.1%,0.2
CCCCNc1c(-c2ccc(SC3CCCCC3)c(OC)c2)nc2ccc(C)cn12,-3.2%,.,-50.6%,.,.
CCOc1cc(CNCCCN2CCOCC2)cc(Br)c1OCc1ccccc1Cl,15.8%,3.2%,-22.2%,20.3%,-91.8*
Cc1cc2c(s1)c1c(n2C)C(=O)N(Cc2ccccc2F)C1,.,0.7%,.,.,.
N#C/C(=N\Nc1ccccc1Cl)C(=O)c1ccccc1,?,-0.2%,-25.0%,-25.4%,-3.5
SMILES,gsp antagonist,RXFP1 ag,PTHR1 agonist,gsp ag,RXFP1 antag
CCC1=C(OC(=O)N(CC)CC)N2C(=O)OC(=NCCc3c[nH]c4ccccc34)[C@]2(Cc2ccccc2)[C@H]2C1=CC[C@H]1C(=O)NC(=O)[C@H]12,11.2µM*,-2.5%,-20.1%,-2.4%,.
CCCn1c(N)c(C(=O)COC(=O)COc2ccc(Cl)c(C)c2)c(=O)n(C)c1=O,2.7%,1.3%,i,-1.9%[15.4 µM],-7.8
COc1ccc(C=C2C=C(C(C)(C)C)C(=O)C(C(C)(C)C)=C2)cc1OC,-8.6%,-0.2%,-6.3%,-1.9%,-88.0*
CCC1(c2ccc(F)cc2)NC(=O)N(CC(=O)NCC(=O)Nc2cccc(C)c2C)C1=O (centres undefined),4.2%,-0.8%,i,2.0%[15.4 µM],-79.3*
CCCN1C(=O)/C(=C/c2cc(C)n(C)c2C)SC1=Nc1ccc(OC)cc1,-2.3%,1.6%,-18.7%[57.5 µM],9.3%,-2.4
COC[C@@H](c1ccc(C(F)(F)F)cc1)N1CCN(C2(C)CCN(C(=O)c3c(C)ncnc3C)CC2)C[C@H]1C,.,.,.,.,-6.1
COc1cccc(CC(=O)Nc2sc3c(c2C(N)=O)CCCC3)c1,-3.1%,?,i,35.5µM*,14.6
COc1ccc(-c2nc3ccc(C)cn3c2NCc2ccccc2)cc1SC1CCCCC1,35.5µM*,15.7%,-32.3%,.,.
CC(Oc1cccnc1[N+](=O)[O-])C(=O)Nc1cccc(Cl)c1 (centres undefined),-21.2%,1.7%,-27.1%,-4.2%,-96.9*
COc1ccc2c(c1)cc1c(=O)n(CC(=O)NC3CCCCC3)nc(C)n12,.,0.1%,i,.,-4.2
COc1cccc(C(=O)N(Cc2ccc(N(C)C)cc2)Cc2ccco2)c1,.,-1.6%,i,.,-6.7
O=C(Nc1nncs1)c1c(F)c(F)c(F)c(F)c1F,39.8µM*,0.1%,i,-0.6%,-9.4
O=C(Nc1nc(-c2ccccc2)cs1)c1ccc(N2CCOCC2)c([N+](=O)[O-])c1,31.6µM*,0.5%,-30.3%,-4.7%[15.4 µM],-30.4
COc1ccc(N=C2S/C(=C\c3ccc(OC(C)C(=O)O)c(OC)c3)C(=O)N2CCc2c[nH]c3ccccc23)cc1 (centres undefined),35.5µM*,1.1%,-30.4%,-25.2%,4.6
Brc1ccc(-c2ccc(CNCCSc3nnnn3-c3ccccc3)o2)cc1,.,14.1µM*,-15.7%,.,6.0
COc1cc(C(=O)NCC2CCCN2S(=O)(=O)c2cccs2)cc(OC)c1OC (centres undefined),-1.9%,1.4%,i,10.3%[15.4 µM],-82.0*
CCN(CC)CCNc1ncnc2c1[nH]c1ccc(OC)cc12,.,-0.4%,.,.,.
O=S(=O)(Nc1nc2ccccc2nc1NCc1ccco1)c1ccc(Cl)cc1,-23.1%,1.7%,-27.0%[57.5 µM],?,-13.3
COc1ccc2cc(C(=O)C3CCCN(C(=O)CCc4ccccn4)C3)ccc2c1 (centres undefined),4.47µM*,2.0%,-17.5%,-12.3%[15.4 µM],-3.2
CCc1ccc(S(=O)(=O)Nc2ccc3[nH]c(=O)sc3c2)cc1,.,0.9%,-29.1%,.,4.2
